Reference: PubChem BioAssay (NCI)
This is part of a sample that, as a whole, favours compounds with a hit. Of some 83,000 tested, about 20% had one in any assay.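 Compound tested at a single concentration for 48 hours in 96-well plates; a percent growth value below 10 was scored as active.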 A number with no mark means an inactive call. Activity calls are given as the source filed them.

System: SF-539 CNS
Test: NCI-60 one-dose screen, 48 h (100 = growth as untreated, 0 = no growth, -100 = all killed)
Settings: 10 µM unless noted

SMILES | growth
O=C(NCc1cccnc1)c1ccc([N+](=O)[O-])o1 | -30.9% (active)
N#CC1=C(N)Oc2cc(N)ccc2C1c1ccc(F)cc1 (stereo unspecified) | 83.6%
O=c1[nH]c(-c2ccncc2)nc2sc3c(c12)CCCCCC3 | 82.6%
CC1SC(c2cccc(Oc3ccccc3)c2)N(CCc2cccs2)C1=O (stereo unspecified) | -82.3% (active)
COc1ccc(-c2c(-c3cc4c(c(OC)c3OC)OCO4)noc2N)cc1 | 1.11% (active)
c1ccc(-c2n(Cc3ccc4ccccc4n3)c3ccccc3[n+]2Cc2ccc3ccccc3n2)cc1 | 7.88% (active)
O=S(=O)(Nc1ncccn1)c1ccc(Nc2ccc3nnc(-c4ccncc4)n3n2)cc1 | 95.2%
CC(=O)c1cc(C)c(OC(=O)c2ccccc2)c(C)c1 | 100%
Oc1ccccc1/C=N/Nc1nc2ccccc2s1 | 44.6%
O=C1NC(=S)S/C1=C\c1cccc([N+](=O)[O-])c1 | 88.6%
COCCOC1=C(Cl)C(=O)c2ccccc2C1=O | -10.4% (active)
O=C1NC(=O)C(CSc2ccccc2)(c2ccccc2)N1 (stereo unspecified) | 113%
Clc1ccccc1Nc1ccc2nnc(-c3ccncc3)n2n1 | 92.7%
COc1cc(CNCCCN2C(=O)c3ccc4c5c(ccc(c35)C2=O)C(=O)N(CCCNCc2cc(OC)c(OC)c(OC)c2)C4=O)cc(OC)c1OC | -86.9% (active)
O=C1C(OCCOc2ccccc2)=C(OCCOc2ccccc2)C(=O)c2ccccc21 | 94.9%
COc1ccc(OC)c(C2C(C#N)=C(N)Oc3cc(O)ccc32)c1 (stereo unspecified) | 104%
